Screens: PubChem BioAssay, several laboratories
Hits are enriched below; roughly 3.5% of the tested compounds scored in any of these assays.
M1 PAM: potentiates human M1 receptor response to acetylcholine; CHO-K1 hM1, Fluo-8 calcium fluorescence, ACh EC20; 0% = ACh EC20, 100% = maximal ACh; activation, % at 3 µM; 0.088% of 360,000 active; in the data active = activation above about 19%, passing the limit was not always enough
ATG4B inh: ATG4B (human) cysteine protease inhibition; 0.51% of 340,000 active; AID 504462; ATG4B cleavage of LC3-PLA2, NBD-HPC fluorescence, 1 h; inhibition, % at 8.33 µM; Q9Y4P1; in the data active = inhibition above about 40%
Target sequence (Q9Y4P1 whole entry, looked up): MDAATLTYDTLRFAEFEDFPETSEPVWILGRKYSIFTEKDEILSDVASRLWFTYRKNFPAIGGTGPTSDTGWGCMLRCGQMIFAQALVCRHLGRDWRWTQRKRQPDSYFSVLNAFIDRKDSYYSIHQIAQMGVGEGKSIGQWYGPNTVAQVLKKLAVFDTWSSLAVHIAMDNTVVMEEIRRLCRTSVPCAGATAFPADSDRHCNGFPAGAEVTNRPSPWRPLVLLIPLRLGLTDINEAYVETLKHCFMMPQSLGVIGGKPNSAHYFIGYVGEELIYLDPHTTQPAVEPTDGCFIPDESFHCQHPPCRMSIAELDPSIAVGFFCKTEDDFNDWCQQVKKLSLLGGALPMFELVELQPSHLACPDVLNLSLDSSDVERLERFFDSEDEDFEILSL
M1 antag: blocks human M1 muscarinic receptor; P11229; CHO-K1 hM1, Fluo-8 calcium fluorescence, ACh EC80 antagonist; inhibition, % at 3 µM; 1.3% of 360,000 active; AID 588852;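 active = percent inhibition above its own plate's cutoff, namely the mean of that plate's compound wells plus 3 SD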;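 also: peak over basal fluorescence ratio during 140 s after agonist addition; 0% = ACh EC80 plus DMSO and 100% = DMSO alone without agonist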
Myeloid diff MLP: promotes myeloid progenitor differentiation. ER-HoxA9 myeloid progenitors, lysozyme-GFP differentiation, flow cytometry. calls only at 10 µM. 1% of 360,000 active. AID 624256;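 active = normalized GFP-positive differentiation at or above the plate's own cutoff, the solvent-only control mean plus 3 SD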;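 also: cells exposed to compound for four days before flow analysis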
CHRM1 agonist: human M1 muscarinic receptor agonism; 0.33% of 360,000 active; activation, % at 3 µM; CHO-K1 hM1, Fluo-8 calcium fluorescence, agonist mode; 0% DMSO, 100% acetylcholine EC100;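 active = activation above the run's mean compound activation plus 3 SD, cut at about 16% in these data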;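 also: peak over basal fluorescence ratio within a 140 s kinetic read after compound addition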
SKN-1 block: inhibitors of C. elegans SKN-1. C. elegans VP596 Pgst-4::GFP/RFP ratio, acrylamide-induced, 24 h. inhibition, % at 21.8 µM. 0.49% of 360,000 active;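 active = interference check ratio from 0.5 to 1.5 plus GFP to RFP signal ratio inhibition reaching or exceeding a fixed threshold, cut at about 30% in these data, passing the limit was not always enough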
The depositor's hits bear a star; i = inactive; . = no result shown; + = active, no number.

SMILES	M1 PAM	ATG4B inh	M1 antag	Myeloid diff MLP	CHRM1 agonist	SKN-1 block
C[C@H](CO)N1C[C@H](C)[C@H](CN(C)C(=O)CCC(F)(F)F)OCc2cnnn2CCCC1=O	3.6	.	-2.4	i	-4.0	5.2
O=C(/C=C/Nc1ccc(F)cc1F)c1cccs1	-0.2	6.7	1.2	i	-5.0	59.9*
C[C@@H]1CN([C@@H](C)CO)C(=O)CCCn2nncc2CO[C@H]1CN(C)Cc1cccc(O)c1	10.2	.	-13.8	i	-5.9	0.9
Cc1nc(C)c(-c2nnc(-c3ccc(C(C)(C)C)cc3)o2)cc1C(=O)NN	2.1	-6.6	7.9	+	-5.5	5.3
CC(=O)Nc1cccc(NS(=O)(=O)c2cn(C)c(=O)n(C)c2=O)c1	1.3	-11.2	-2.4	i	-5.3	-6.5
O=C(NCCN1CCOCC1)c1ccc2c(c1)N(Cc1ccccc1F)C(=O)c1ccccc1S2	15.9	-6.4	-24.1	+	-5.8	-5.0
CCOC1(OCC)OC(c2ccccc2)=C(C#N)C(C=Cc2ccccc2)C1(OCC)OCC (stereo not drawn)	-8.2	.	-3.9	i	-0.9	5.2
COc1cccc(/C(C#N)=C/c2c(-c3ccc(Cl)cc3)nc3c(C)cccn23)c1	-21.8	4.6	47.6*	i	-4.5	11.2
O=C(NCC(c1ccccc1Cl)N1CCCC1)c1ccc(N2CCCC2=O)cc1 (stereo not drawn)	-24.7	-8.3	55.7*	i	-8.4	14.2
Nc1cc(C(=O)O)c(N)c2c1C(=O)c1ccccc1C2=O	18.8	-8.1	-12.5	i	-1.3	43.2*
O=C(c1ccccc1)N1CCCCC(Cl)C1=O (stereo not drawn)	-8.2	-4.8	4.2	i	-6.0	-5.3
CCOC(=O)C1CCN(C(=O)COc2ccc([N+](=O)[O-])cc2)CC1	-0.2	0.9	-1.2	i	-8.2	-2.2
CCCn1nc(C(=O)Nc2nc(-c3ccccn3)cs2)c2ccccc2c1=O	3.0	4.2	5.9	+	-3.4	-3.4
O=C(COc1ccccc1Br)Nc1ccc(S(=O)(=O)N2CCCC2)cc1	-29.1	-3.5	42.2*	i	-4.3	-3.1
CC1(C(=O)OCc2cc(=O)n3cc(Br)ccc3n2)CC1(Cl)Cl (stereo not drawn)	8.7	-6.5	-8.0	i	-10.4	6.1
CCN(CC)CCC(=O)N1c2ccccc2Sc2ccc(Cl)cc21	-26.4	2.1	100.5*	i	-7.1	5.0
CCOc1ccc(/C=N/NC(=O)c2nnn(-c3nonc3N)c2-c2cccs2)cc1	-2.0	1.2	27.4	i	44.4*	15.5
NNc1nc2c(-c3ccc(F)cc3)nnn2c2ccccc12	4.9	-5.8	-3.8	+	-3.9	20.2
Cc1ccc(OCc2ccc([N+](=O)[O-])cc2)c([N+](=O)[O-])n1	1.3	-4.2	1.8	i	-3.3	0.1
O=C(/C=C/c1ccccc1)NCC(=O)N/N=C/c1ccco1	1.4	-1.1	16.3	i	-3.3	-9.3
O=c1nc(Nc2ccc(OCc3ccccc3)cc2)sc2ncccc12	12.2	-1.5	-16.6	+	-2.2	-8.5
CCOC(=O)N1CCN(S(=O)(=O)c2ccc(OC)c(Br)c2)CC1	5.1	3.9	-17.8	i	-2.6	6.7
Nc1cc2c(cc1Cl)-c1ccccc1C2	-11.0	-5.3	8.3	i	-5.9	49.1*
CC(C)c1ccc(N=c2c([N+](=O)[O-])nn(-c3ccc4c(c3)OCCO4)n2O)cc1	-24.2	-13.2	38.5*	i	-4.7	17.7
CCO[C@@H]1OC(C(=O)O)=C[C@H](c2ccccc2)[C@H]1CCCO	6.7	-7.0	-0.2	i	-3.2	-10.2
CCOC(=O)C1CCN(Cc2cccc(OCc3ccccc3)c2)CC1	-11.7	7.6	-3.9	i	-9.7	1.0
O=C(O)COCC(=O)N1CCN(C(c2ccccc2)c2ccccc2)CC1	-22.2	-9.2	57.7*	i	-3.2	2.3
CSc1ncnc2c1ncn2CCCN1CCN(c2ncccn2)CC1	-15.8	.	31.2*	i	-8.7	9.8
Clc1ccc(OCCCN2CCCC2)cc1Cl	-21.1	10.0	38.3*	i	-6.2	3.8
COc1ccc2[nH]c(C)c(CCN(Cc3cccs3)C(=S)Nc3cccc(F)c3)c2c1	0.8	-13.3	0.9	+	-1.6	-6.2
